# Laboratory results reported in PMC7862700, “An all-to-all approach to the identification of sequence-specific readers for epigenetic DNA modifications on cytosine”.
# Legend:
# Experiment in all cases: DAPPL (digital affinity profiling via proximity ligation, sequencing); 10 mM Tris-HCl pH 7.5, 50 mM NaCl, 1 mM DTT, 4% glycerol, room temperature, 30 min; GST-TFs on glutathione beads, 16-mer random dsDNA library, 0.1% formaldehyde crosslink after washing; high values mean tight binding
# [1] = target: T1, FLI1 (Homo sapiens, UniProt Q01543 1-452); conditions: protein: recombinant; tags: N-terminal GST; dsDNA, one strand shown
# T1 sequence: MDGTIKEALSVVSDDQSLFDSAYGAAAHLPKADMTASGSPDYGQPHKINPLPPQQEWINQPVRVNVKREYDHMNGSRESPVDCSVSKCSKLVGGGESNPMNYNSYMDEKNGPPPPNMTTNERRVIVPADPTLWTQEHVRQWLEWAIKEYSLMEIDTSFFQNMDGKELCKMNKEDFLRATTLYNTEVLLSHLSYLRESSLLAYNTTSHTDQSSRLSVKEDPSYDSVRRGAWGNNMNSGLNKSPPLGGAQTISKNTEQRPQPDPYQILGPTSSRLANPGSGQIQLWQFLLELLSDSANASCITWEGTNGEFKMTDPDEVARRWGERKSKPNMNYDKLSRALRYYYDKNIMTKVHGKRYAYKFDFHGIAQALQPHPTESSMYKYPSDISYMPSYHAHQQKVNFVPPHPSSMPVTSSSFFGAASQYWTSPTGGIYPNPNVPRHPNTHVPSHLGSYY
# How it was run: (§1)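 Pools of DNA-barcoded human transcription factors, expressed in yeast as GST fusions on glutathione beads and combined with a tag-only sample, were incubated with 200 nmole of a 16-mer random double-stranded DNA library. Incubation took 30 min at room temperature in Tris/NaCl/DTT/glycerol buffer and was followed by washing, 0.1% formaldehyde crosslinking, proximity ligation (BsaI/T4 ligase, 1 h, 37 °C), PCR amplification and sequencing on an Illumina NextSeq500. Binding signal is the ratio of a hexamer's read frequency for a factor to its frequency for the tag-only sample.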
# [2] = target: T2, ELK1 (Homo sapiens, UniProt P19419 1-428); conditions: protein: recombinant; tags: N-terminal GST; dsDNA, one strand shown
# T2 sequence: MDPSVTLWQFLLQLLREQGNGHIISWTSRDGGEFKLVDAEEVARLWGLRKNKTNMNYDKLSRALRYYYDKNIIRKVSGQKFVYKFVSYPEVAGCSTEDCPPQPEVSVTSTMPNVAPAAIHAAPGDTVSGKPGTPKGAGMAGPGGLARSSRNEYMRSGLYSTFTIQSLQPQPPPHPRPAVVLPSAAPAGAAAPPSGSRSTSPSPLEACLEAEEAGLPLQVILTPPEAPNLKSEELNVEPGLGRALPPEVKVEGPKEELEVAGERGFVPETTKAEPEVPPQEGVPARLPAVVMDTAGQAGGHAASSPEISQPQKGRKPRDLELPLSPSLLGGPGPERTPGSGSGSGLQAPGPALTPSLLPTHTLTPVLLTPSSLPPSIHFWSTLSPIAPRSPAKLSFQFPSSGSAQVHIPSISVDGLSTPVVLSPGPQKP
# How it was run: as §1
# [3] = target: T3, GABPA (Homo sapiens, UniProt Q06546 1-454); conditions: protein: recombinant; tags: N-terminal GST; dsDNA, one strand shown
# T3 sequence: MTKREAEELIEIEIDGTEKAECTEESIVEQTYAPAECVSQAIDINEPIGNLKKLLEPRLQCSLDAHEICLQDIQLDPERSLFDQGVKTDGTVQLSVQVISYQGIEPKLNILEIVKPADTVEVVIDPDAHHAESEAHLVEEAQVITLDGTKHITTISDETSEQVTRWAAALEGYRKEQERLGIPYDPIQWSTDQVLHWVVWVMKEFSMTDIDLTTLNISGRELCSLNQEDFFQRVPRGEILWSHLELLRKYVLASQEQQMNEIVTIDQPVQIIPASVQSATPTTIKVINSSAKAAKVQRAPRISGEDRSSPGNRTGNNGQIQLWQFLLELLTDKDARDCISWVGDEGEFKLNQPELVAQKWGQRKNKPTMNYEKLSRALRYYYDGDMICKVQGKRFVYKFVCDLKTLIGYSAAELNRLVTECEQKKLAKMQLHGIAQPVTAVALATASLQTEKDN
# How it was run: as §1
# [4] = target: T4, ERG (Homo sapiens, UniProt P11308 1-479); conditions: protein: recombinant; tags: N-terminal GST; dsDNA, one strand shown
# T4 sequence: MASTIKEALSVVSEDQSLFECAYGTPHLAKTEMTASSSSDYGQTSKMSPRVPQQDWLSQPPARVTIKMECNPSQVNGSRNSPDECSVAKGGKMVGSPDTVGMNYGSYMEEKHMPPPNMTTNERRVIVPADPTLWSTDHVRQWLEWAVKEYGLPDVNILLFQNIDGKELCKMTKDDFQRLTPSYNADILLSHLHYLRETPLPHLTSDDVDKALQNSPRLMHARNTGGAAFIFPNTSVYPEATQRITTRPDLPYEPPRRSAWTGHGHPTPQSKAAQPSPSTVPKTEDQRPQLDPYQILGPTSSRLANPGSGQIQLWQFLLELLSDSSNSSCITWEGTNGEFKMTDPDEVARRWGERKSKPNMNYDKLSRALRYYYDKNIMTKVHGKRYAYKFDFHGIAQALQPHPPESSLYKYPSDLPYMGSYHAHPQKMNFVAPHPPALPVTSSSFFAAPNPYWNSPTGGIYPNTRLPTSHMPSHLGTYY
# How it was run: as §1
# [5] = target: ELF1 (Homo sapiens, UniProt P32519 1-619); conditions: protein: recombinant; tags: N-terminal GST; dsDNA, one strand shown
# How it was run: as §1
# [6] = target: T5, EHF (Homo sapiens, UniProt Q9NZC4 1-300); conditions: protein: recombinant; tags: N-terminal GST; dsDNA, one strand shown
# T5 sequence: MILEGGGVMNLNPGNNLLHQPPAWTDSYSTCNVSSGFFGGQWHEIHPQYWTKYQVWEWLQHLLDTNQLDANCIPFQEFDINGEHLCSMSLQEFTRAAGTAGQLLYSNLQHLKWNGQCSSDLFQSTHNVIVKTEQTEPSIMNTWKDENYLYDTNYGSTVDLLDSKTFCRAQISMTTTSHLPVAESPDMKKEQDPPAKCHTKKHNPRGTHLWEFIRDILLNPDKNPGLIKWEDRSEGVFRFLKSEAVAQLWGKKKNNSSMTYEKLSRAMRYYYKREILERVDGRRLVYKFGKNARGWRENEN
# How it was run: as §1
# [7] = target: SPI1 (Homo sapiens, UniProt P17947 1-270); conditions: protein: recombinant; tags: N-terminal GST; dsDNA, one strand shown
# How it was run: as §1
# [8] = target: SPIB (Homo sapiens, UniProt Q01892 1-262); conditions: protein: recombinant; tags: N-terminal GST; dsDNA, one strand shown
# How it was run: as §1
# [9] = target: T6, ELK3 (Homo sapiens, UniProt P41970 1-407); conditions: protein: recombinant; tags: N-terminal GST; dsDNA, one strand shown
# T6 sequence: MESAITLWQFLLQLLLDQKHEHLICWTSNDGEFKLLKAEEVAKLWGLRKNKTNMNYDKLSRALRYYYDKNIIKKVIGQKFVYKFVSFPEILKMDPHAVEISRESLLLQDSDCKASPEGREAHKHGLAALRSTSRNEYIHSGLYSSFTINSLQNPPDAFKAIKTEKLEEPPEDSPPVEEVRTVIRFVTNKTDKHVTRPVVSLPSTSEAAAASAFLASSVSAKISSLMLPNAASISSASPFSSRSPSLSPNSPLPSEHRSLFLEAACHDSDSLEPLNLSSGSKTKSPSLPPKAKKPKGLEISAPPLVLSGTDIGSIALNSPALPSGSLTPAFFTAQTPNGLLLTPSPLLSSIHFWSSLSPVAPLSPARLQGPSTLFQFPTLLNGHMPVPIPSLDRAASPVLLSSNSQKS
# How it was run: as §1
# [10] = target: T7, FEV (Homo sapiens, UniProt Q99581 1-238); conditions: protein: recombinant; tags: N-terminal GST; dsDNA, one strand shown
# T7 sequence: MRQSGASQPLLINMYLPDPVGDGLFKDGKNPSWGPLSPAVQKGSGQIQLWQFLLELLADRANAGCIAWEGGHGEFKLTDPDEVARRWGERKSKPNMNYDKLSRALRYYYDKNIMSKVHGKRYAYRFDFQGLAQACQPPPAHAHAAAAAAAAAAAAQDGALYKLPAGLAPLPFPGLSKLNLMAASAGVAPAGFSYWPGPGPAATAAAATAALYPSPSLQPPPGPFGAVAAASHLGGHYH
# How it was run: as §1
# [11] = target: ETV5 (Homo sapiens, UniProt P41161 1-510); conditions: protein: recombinant; tags: N-terminal GST; dsDNA, one strand shown
# How it was run: as §1
# [12] = target: HSF1 (Homo sapiens, UniProt Q00613 1-529); conditions: protein: recombinant; tags: N-terminal GST; chain copies: 3; dsDNA, one strand shown
# How it was run: as §1
# [13] = target: T8, SPIC (Homo sapiens, UniProt Q8N5J4 1-248); conditions: protein: recombinant; tags: N-terminal GST; dsDNA, one strand shown
# T8 sequence: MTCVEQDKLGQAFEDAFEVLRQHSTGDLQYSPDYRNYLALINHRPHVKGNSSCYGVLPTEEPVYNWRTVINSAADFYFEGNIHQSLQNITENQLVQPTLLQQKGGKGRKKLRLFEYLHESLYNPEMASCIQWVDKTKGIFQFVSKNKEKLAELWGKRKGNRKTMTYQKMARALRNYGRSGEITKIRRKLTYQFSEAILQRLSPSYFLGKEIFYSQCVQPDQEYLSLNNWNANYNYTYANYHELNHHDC
# How it was run: as §1
# [14] = target: ELF4 (Homo sapiens, UniProt Q99607 1-663); conditions: protein: recombinant; tags: N-terminal GST; dsDNA, one strand shown
# How it was run: as §1
# [15] = target: T9, ELK4 (Homo sapiens, UniProt P28324-2 1-405); conditions: protein: recombinant; tags: N-terminal GST; dsDNA, one strand shown
# T9 sequence: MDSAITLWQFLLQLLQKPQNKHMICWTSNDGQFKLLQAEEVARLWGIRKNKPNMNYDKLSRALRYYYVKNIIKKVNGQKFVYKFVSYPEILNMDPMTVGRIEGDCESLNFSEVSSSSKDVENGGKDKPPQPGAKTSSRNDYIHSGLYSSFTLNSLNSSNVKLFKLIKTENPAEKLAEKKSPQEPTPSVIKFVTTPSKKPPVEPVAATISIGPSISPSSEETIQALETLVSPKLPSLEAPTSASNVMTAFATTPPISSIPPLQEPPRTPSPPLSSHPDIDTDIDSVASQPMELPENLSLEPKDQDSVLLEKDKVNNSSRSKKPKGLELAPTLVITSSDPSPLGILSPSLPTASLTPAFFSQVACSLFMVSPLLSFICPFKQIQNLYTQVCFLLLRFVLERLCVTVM
# How it was run: as §1
# [16] = target: T10, ETV2 (Homo sapiens, UniProt O00321 1-342); conditions: protein: recombinant; tags: N-terminal GST; dsDNA, one strand shown
# T10 sequence: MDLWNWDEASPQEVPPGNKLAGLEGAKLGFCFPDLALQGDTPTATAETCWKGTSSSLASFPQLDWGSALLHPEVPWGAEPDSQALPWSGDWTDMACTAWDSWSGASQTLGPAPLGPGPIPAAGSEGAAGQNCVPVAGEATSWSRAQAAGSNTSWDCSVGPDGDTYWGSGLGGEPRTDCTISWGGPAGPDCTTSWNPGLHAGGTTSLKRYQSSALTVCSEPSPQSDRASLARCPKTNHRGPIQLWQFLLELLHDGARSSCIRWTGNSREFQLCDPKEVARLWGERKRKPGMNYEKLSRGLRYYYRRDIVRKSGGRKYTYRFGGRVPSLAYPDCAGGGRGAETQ
# How it was run: as §1
# [17] = target: T11, ELF3 (Homo sapiens, UniProt P78545 1-371); conditions: protein: recombinant; tags: N-terminal GST; dsDNA, one strand shown
# T11 sequence: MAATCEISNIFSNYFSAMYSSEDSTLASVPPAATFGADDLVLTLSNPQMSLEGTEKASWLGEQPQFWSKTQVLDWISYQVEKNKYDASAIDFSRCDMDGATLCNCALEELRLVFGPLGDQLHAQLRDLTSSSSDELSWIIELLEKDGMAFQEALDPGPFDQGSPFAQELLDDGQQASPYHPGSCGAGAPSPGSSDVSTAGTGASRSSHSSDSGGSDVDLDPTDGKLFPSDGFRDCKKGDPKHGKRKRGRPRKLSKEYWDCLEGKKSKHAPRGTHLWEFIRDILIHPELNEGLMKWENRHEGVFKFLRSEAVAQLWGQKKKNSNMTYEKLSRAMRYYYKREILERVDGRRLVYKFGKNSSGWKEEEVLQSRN
# How it was run: as §1
# [18] = target: CRX (Homo sapiens, UniProt O43186 1-299); conditions: protein: recombinant; tags: N-terminal GST; dsDNA, one strand shown
# How it was run: as §1
# [19] = target: ETV1 (Homo sapiens, UniProt P50549 1-477); conditions: protein: recombinant; tags: N-terminal GST; dsDNA, one strand shown
# How it was run: as §1
# SPIB, sequence (Q01892 whole entry): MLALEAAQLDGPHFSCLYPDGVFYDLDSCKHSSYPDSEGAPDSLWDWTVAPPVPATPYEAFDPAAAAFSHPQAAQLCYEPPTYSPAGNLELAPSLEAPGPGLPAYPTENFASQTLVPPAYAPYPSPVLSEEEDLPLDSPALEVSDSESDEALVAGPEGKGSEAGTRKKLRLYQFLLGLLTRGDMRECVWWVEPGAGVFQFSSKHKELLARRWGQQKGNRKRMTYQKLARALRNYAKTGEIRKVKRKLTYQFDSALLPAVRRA
# ELF1, sequence (P32519 whole entry): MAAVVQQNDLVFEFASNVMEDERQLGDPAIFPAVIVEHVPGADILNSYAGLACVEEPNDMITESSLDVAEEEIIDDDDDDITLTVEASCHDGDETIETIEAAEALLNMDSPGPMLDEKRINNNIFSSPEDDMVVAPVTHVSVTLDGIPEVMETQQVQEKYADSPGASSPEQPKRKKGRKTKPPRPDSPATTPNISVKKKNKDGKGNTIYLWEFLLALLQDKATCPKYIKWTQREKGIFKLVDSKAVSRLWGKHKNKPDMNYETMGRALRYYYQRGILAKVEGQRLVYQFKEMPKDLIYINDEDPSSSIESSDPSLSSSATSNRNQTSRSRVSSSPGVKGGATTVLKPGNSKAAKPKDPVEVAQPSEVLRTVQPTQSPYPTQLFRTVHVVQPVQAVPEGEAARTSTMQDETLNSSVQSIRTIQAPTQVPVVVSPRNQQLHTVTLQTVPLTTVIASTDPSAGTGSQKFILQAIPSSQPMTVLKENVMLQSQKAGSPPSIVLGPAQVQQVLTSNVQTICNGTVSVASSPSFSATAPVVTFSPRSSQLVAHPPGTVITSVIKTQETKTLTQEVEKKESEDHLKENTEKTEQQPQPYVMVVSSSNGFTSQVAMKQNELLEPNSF
# ETV1, sequence (P50549 whole entry): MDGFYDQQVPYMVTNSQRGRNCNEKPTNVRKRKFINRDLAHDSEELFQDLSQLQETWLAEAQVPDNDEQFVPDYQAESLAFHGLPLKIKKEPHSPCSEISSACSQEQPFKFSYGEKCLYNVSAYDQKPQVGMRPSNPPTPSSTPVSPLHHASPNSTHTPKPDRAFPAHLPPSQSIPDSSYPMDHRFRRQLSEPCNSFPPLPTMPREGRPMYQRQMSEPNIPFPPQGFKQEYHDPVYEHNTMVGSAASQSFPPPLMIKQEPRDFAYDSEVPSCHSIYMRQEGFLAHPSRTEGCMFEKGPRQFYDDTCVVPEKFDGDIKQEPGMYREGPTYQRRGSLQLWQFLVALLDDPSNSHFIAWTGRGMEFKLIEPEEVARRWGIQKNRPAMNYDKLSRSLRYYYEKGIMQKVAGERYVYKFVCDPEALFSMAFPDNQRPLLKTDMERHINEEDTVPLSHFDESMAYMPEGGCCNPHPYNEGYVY
# CRX, sequence (O43186 whole entry): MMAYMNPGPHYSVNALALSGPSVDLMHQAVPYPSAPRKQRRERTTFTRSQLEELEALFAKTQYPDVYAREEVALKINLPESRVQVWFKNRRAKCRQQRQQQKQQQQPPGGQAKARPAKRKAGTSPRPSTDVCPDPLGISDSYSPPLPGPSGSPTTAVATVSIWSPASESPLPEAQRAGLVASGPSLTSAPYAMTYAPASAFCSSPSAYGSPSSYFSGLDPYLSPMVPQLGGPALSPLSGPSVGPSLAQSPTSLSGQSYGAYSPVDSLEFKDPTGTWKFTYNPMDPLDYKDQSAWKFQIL
# ETV5, sequence (P41161 whole entry): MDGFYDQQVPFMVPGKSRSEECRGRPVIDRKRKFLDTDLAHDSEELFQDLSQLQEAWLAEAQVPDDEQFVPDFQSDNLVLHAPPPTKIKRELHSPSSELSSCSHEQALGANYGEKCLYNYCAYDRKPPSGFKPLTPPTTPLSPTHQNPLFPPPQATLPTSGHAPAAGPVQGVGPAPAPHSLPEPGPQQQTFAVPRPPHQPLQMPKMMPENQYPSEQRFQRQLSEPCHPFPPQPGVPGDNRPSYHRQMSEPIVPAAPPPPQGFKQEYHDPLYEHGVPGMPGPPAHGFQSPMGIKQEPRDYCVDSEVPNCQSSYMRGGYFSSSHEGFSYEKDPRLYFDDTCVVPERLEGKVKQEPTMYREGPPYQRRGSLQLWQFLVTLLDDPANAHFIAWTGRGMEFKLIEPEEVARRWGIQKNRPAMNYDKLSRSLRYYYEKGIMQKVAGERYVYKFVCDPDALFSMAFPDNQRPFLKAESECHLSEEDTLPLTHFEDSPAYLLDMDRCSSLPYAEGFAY
# ELF4, sequence (Q99607 whole entry): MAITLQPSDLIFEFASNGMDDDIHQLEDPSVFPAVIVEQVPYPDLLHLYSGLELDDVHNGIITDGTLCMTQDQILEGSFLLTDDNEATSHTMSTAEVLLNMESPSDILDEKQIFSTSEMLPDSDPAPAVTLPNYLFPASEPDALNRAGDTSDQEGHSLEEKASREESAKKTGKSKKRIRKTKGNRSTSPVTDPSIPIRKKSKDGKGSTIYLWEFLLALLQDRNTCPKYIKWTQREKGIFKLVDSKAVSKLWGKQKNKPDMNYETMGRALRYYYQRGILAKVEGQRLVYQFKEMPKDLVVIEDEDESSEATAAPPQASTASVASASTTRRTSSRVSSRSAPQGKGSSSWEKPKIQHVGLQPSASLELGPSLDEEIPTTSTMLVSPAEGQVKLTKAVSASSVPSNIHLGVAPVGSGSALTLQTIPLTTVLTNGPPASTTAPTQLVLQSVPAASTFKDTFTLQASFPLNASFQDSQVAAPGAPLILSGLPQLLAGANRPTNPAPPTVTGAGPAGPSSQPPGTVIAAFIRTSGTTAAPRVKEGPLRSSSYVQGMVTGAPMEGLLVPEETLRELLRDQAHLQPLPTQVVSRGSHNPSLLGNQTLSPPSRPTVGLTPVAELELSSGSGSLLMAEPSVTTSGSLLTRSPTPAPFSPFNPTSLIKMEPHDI
# HSF1, sequence (Q00613 whole entry): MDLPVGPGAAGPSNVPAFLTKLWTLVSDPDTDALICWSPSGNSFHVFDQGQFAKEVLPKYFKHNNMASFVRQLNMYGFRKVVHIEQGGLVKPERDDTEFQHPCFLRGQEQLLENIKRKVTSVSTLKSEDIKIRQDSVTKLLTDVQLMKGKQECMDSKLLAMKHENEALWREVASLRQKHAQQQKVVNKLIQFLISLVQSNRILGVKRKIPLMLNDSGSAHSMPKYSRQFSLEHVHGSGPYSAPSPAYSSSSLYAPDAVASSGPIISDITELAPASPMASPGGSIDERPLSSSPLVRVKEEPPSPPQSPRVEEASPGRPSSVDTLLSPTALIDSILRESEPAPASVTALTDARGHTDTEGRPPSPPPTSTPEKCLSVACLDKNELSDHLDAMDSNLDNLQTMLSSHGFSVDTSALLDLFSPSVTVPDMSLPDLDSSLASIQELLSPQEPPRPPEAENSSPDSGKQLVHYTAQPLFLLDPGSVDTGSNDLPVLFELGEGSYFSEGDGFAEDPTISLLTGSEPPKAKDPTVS
sequence,measurement,setting,value
AACTTT,binding signal,[1],"1.38 fold enrichment (6-mer frequency, TF over GST control)"
same,binding signal,[2],"1.27 fold enrichment (6-mer frequency, TF over GST control)"
same,binding signal,[3],"1.17 fold enrichment (6-mer frequency, TF over GST control)"
same,binding signal,[4],"1.16 fold enrichment (6-mer frequency, TF over GST control)"
same,binding signal,[5],"1.23 fold enrichment (6-mer frequency, TF over GST control)"
same,binding signal,[6],"1.18 fold enrichment (6-mer frequency, TF over GST control)"
same,binding signal,[7],"1.23 fold enrichment (6-mer frequency, TF over GST control)"
same,binding signal,[8],"1.32 fold enrichment (6-mer frequency, TF over GST control)"
same,binding signal,[9],"1.2 fold enrichment (6-mer frequency, TF over GST control)"
same,binding signal,[10],"1.18 fold enrichment (6-mer frequency, TF over GST control)"
same,binding signal,[11],"1.19 fold enrichment (6-mer frequency, TF over GST control)"
same,binding signal,[12],"1.68 fold enrichment (6-mer frequency, TF over GST control)"
same,binding signal,[13],"1.45 fold enrichment (6-mer frequency, TF over GST control)"
same,binding signal,[14],"1.19 fold enrichment (6-mer frequency, TF over GST control)"
same,binding signal,[15],"1.32 fold enrichment (6-mer frequency, TF over GST control)"
same,binding signal,[16],"1.3 fold enrichment (6-mer frequency, TF over GST control)"
same,binding signal,[17],"1.33 fold enrichment (6-mer frequency, TF over GST control)"
same,binding signal,[18],"1.27 fold enrichment (6-mer frequency, TF over GST control)"
same,binding signal,[19],"1.23 fold enrichment (6-mer frequency, TF over GST control)"
